Some test systems named below: DU-145 prostate; K-562 leukemia; MALME-3M melanoma; MDA-MB-231 breast; RXF 393 renal; SF-268 CNS; SF-295 CNS; SF-539 CNS; UACC-257 melanoma; M14 melanoma; HCT-15 colon; HT29 colon; SNB-75 CNS; SNB-19 CNS; U251 CNS; PC-3 prostate; SK-MEL-5 melanoma; UACC-62 melanoma; SK-MEL-28 melanoma.
Common to all, as to test: NCI-60 one-dose screen, 48 h (100 = growth as untreated, 0 = no growth, -100 = all killed)
What all share (conditions): 10 µM unless noted

SMILES strings stand for the structures. This is part of a sample that, as a whole, favours compounds with a hit. Of some 83,000 tested, about 20% had one in any assay.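 48-hour exposure, single concentration, 96-well plates; percent growth endpoint where 0 means no net growth. Active: below 10.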 A number with no mark means an inactive call. Activity calls are given as the source filed them.

Regarding `CC(=O)Nc1ccc(C(=O)NC(=S)Nc2ccc(S(N)(=O)=O)cc2)cc1`, the growth is 105% with DU-145 prostate; 86.6% in the experiment with K-562 leukemia; 89.9% with MALME-3M melanoma; 99.3% in the experiment on MDA-MB-231 breast; 93.2% with RXF 393 renal; 97.1% in the experiment on SF-268 CNS. The growth with SF-295 CNS was 102%; in the experiment with SF-539 CNS, 90.7%; in the experiment with UACC-257 melanoma it was 95.2%; with M14 melanoma it was 93.6%; in the experiment on HCT-15 colon, 106%; in the experiment on HT29 colon, 92.6%. In addition, the growth was 78.1% in the experiment on SNB-75 CNS; 98.4% with SNB-19 CNS; 94.2% in the experiment with U251 CNS; 97.9% in the experiment with PC-3 prostate; 88.3% in the experiment on SK-MEL-5 melanoma; 86.9% in the experiment with UACC-62 melanoma. Moreover, in the experiment with SK-MEL-28 melanoma, the growth is 97%.

Consider `CC(=O)Nc1ccc(-n2cnc3ccc(-c4ccc(O)cc4)cc32)cc1`, for which the growth was 44.7% in the experiment on DU-145 prostate; 56.6% with K-562 leukemia; 50.3% with MALME-3M melanoma; 70.4% with MDA-MB-231 breast; 10.9% in the experiment on RXF 393 renal; 36.3% with SF-268 CNS. Moreover, the growth in the experiment with SF-295 CNS was 56%; with SF-539 CNS it was 34.2%; with UACC-257 melanoma, 67.3%; in the experiment on M14 melanoma, 48.7%; in the experiment on HCT-15 colon, 52%; with HT29 colon, 102%. Also, the growth in the experiment on SNB-75 CNS is 56.5%; in the experiment on SNB-19 CNS, 55.5%; in the experiment on U251 CNS it was 37%; in the experiment on PC-3 prostate, 47.6%; in the experiment with SK-MEL-5 melanoma, 54.6%; in the experiment on UACC-62 melanoma it was 46.1%. The growth with SK-MEL-28 melanoma is 44.3%.

Turning to `COc1cc(C2CC(c3cc(OC)c(OC)c(OC)c3)=NN2C(C)=O)ccc1OCc1ccccc1` (configuration not stated), the growth was 40.4% in the experiment on DU-145 prostate; 18.6% with K-562 leukemia; 43.1% in the experiment with MALME-3M melanoma; 64% in the experiment on MDA-MB-231 breast; 31.4% in the experiment on RXF 393 renal; 47.8% with SF-268 CNS. For the same compound, the growth was 24.6% in the experiment on SF-295 CNS; 51.7% with SF-539 CNS; 48.8% with UACC-257 melanoma; 36.9% in the experiment on M14 melanoma; 34.6% in the experiment with HCT-15 colon; 38% in the experiment on HT29 colon. The growth in the experiment on SNB-75 CNS is 49.3%; with SNB-19 CNS, 52.2%; in the experiment on U251 CNS, 44.3%; in the experiment on PC-3 prostate it was 9.84% (active); in the experiment on SK-MEL-5 melanoma, 9.77% (active); in the experiment with UACC-62 melanoma it was 24%. In addition, in the experiment on SK-MEL-28 melanoma, the growth was 42.1%.

Turning to `C=CC[N+](C)(C)CCn1c2ccccc2c2nc3cc(C)c(C)cc3nc21`, the growth is 105% with DU-145 prostate; 75.7% with K-562 leukemia; 57.1% in the experiment with MALME-3M melanoma; 105% with MDA-MB-231 breast; 89.2% in the experiment on RXF 393 renal; 56.1% in the experiment on SF-268 CNS. In addition, the growth is 99.6% in the experiment with SF-295 CNS; 56.8% in the experiment on SF-539 CNS; 86% with UACC-257 melanoma; 96.2% in the experiment with M14 melanoma; 106% with HCT-15 colon; 105% in the experiment on HT29 colon. Further, the growth was 88.5% with SNB-75 CNS; 19.2% with SNB-19 CNS; 72.9% with U251 CNS; 97.4% in the experiment with PC-3 prostate; 63.7% in the experiment on SK-MEL-5 melanoma; 97.1% with UACC-62 melanoma. Further, in the experiment with SK-MEL-28 melanoma, the growth is 79.6%.

In the case of `COc1ccc2[nH]cc(-c3nnc(N)nc3-c3c[nH]c4ncc(Br)cc34)c2c1`, the growth in the experiment on DU-145 prostate was 92.6%; in the experiment with K-562 leukemia it was 74.1%; in the experiment with MALME-3M melanoma, 92.5%; in the experiment with MDA-MB-231 breast, 73.4%; in the experiment with RXF 393 renal, 79.2%; with SF-268 CNS, 85.5%. Further, the growth in the experiment with SF-295 CNS is 82%; with SF-539 CNS, 70.7%; in the experiment with UACC-257 melanoma it was 127%; in the experiment with M14 melanoma it was 97.6%; with HCT-15 colon, 90.8%; in the experiment with HT29 colon it was 96.7%. Further, the growth with SNB-75 CNS is 93.5%; in the experiment on SNB-19 CNS, 91%; in the experiment on U251 CNS, 76.1%; with PC-3 prostate it was 110%; with SK-MEL-5 melanoma, 91.1%; in the experiment on UACC-62 melanoma, 80.1%. Moreover, in the experiment with SK-MEL-28 melanoma, the growth is 98.9%.

Consider `CN(C)CCn1c2ccccc2c2nc3cc4ccccc4cc3nc21`, for which the growth was -30% (active) in the experiment with DU-145 prostate; 2.68% (active) in the experiment on K-562 leukemia; -87.3% (active) with MALME-3M melanoma; 9% (active) in the experiment with MDA-MB-231 breast; -42.9% (active) in the experiment on RXF 393 renal; 46.2% in the experiment on SF-268 CNS. For the same compound, the growth is -67.6% (active) with SF-295 CNS; -72.2% (active) in the experiment on SF-539 CNS; 18.1% with UACC-257 melanoma; -63.3% (active) in the experiment with M14 melanoma; -35.8% (active) in the experiment with HCT-15 colon; -50.4% (active) with HT29 colon. Besides, the growth is 43% with SNB-75 CNS; 28.9% with SNB-19 CNS; -69.3% (active) in the experiment with U251 CNS; 3.43% (active) in the experiment with PC-3 prostate; 14.6% in the experiment with SK-MEL-5 melanoma; 57.2% in the experiment with UACC-62 melanoma. For the same compound, in the experiment on SK-MEL-28 melanoma, the growth was -80.1% (active).

As to `COCOc1cc2c(=O)c(C)c(C(=O)N[C@@H](Cc3ccccc3)C(O)C(=O)NCc3ccccc3)oc2cc1OC` (some centres not stated), the growth with DU-145 prostate was 57.3%; in the experiment on K-562 leukemia it was 40.6%; in the experiment with MALME-3M melanoma, -27.7% (active); in the experiment with MDA-MB-231 breast, 25.6%; with RXF 393 renal, -17.2% (active); in the experiment on SF-268 CNS it was 1.19% (active). For the same compound, the growth in the experiment on SF-295 CNS is 83.5%; in the experiment on SF-539 CNS, -79.7% (active); in the experiment on UACC-257 melanoma it was 30.2%; in the experiment on M14 melanoma it was 65.2%; in the experiment on HCT-15 colon, 84.3%; in the experiment on HT29 colon, 43.3%. In addition, the growth in the experiment with SNB-75 CNS was 3.85% (active); in the experiment with SNB-19 CNS it was 15.7%; in the experiment with U251 CNS, -36.6% (active); in the experiment with PC-3 prostate it was 73.4%; in the experiment on SK-MEL-5 melanoma it was 10.6%; in the experiment with UACC-62 melanoma, -14.8% (active). Also, the growth with SK-MEL-28 melanoma is 38.9%.

`Cc1cc2nc3c4ccccc4n(CCCN(C)C)c3nc2cc1C`: the growth with DU-145 prostate is 2.68% (active); in the experiment with K-562 leukemia, -4.14% (active); in the experiment with MALME-3M melanoma, -89.6% (active); in the experiment on MDA-MB-231 breast it was -23.4% (active); in the experiment with RXF 393 renal, -62.1% (active); in the experiment with SF-268 CNS it was -38.6% (active). Besides, the growth with SF-295 CNS was -30.4% (active); in the experiment with SF-539 CNS it was -69.4% (active); in the experiment with UACC-257 melanoma, -81.2% (active); in the experiment with M14 melanoma, -74.4% (active); in the experiment on HCT-15 colon, -10.1% (active); in the experiment on HT29 colon it was -3.59% (active). Moreover, the growth was -97.8% (active) with SNB-75 CNS; -8.61% (active) in the experiment with SNB-19 CNS; 1.33% (active) in the experiment with U251 CNS; -32% (active) in the experiment with PC-3 prostate; -94.4% (active) with SK-MEL-5 melanoma; -90.4% (active) in the experiment with UACC-62 melanoma. Moreover, in the experiment with SK-MEL-28 melanoma, the growth is -71.1% (active).

The values are drawn from PubChem BioAssay (NCI).
